We go through 40 compounds from the supplement of paper PMC12067926.

Structures are written as SMILES. Unmarked numbers belong to inactive results.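 The calls were made as follows: active = growth AUC significantly below the DMSO wells by Dunnett test; inactive = the rest.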

The assay deals with Community 10. Kind of assay: relative growth (AUC of 72 h growth curve relative to DMSO control, dAUC) (ratio); higher = more growth (less inhibition), active = hit call of the paper. The settings on record: 20 µM. Here is the method: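 Environmental bacterial isolates (Iceland stream sediment and Silwood Park soil) and whole stream-sediment communities were grown in LB from a 1:100 dilution with each pesticide at 20 µM (1% DMSO). A600 was read hourly for 72 h and the area under a spline-fitted growth curve (AUC) was computed. dAUC is the mean AUC of 3 biological replicates divided by the mean AUC of the DMSO controls. Significance was tested by Dunnett's test against the DMSO control.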
Turning to `CON(C)C(=O)Nc1ccc(Cl)c(Cl)c1`, the relative growth was 1.03. Regarding `CN1COCN(Cc2cnc(Cl)s2)/C1=N\[N+](=O)[O-]`, the relative growth was 0.777. As for `CO/C=C(/C(=O)OC)c1ccccc1COc1cccc(C(F)(F)F)n1`, the relative growth was 0.887. The result for `CCCCN(CCCC)SN(C)C(=O)Oc1cccc2c1OC(C)(C)C2` reads 0.824; that for `CNC(=O)ON=C(C)SC`, 1.14. As for `CC(COc1ccc(Oc2ccccc2)cc1)Oc1ccccn1` (stereo not given), the relative growth is 1.01.

Turning to `CSc1nc(NC(C)C)nc(NC(C)C)n1`, the relative growth was 0.857. As for `CC1(C)CON(Cc2ccccc2Cl)C1=O`, the relative growth was 0.791.

As to `O=C(NCCc1ncc(C(F)(F)F)cc1Cl)c1ccccc1C(F)(F)F`, the relative growth is 0.806. As for `CCOc1ccc(C(C)(C)COCc2cccc(Oc3ccccc3)c2)cc1`, the relative growth is 1.02.

Consider `Cc1cc(C2CC2)nc(Nc2ccccc2)n1`, for which the relative growth was 0.995. As to `OC(Cn1cncn1)(c1ccc(F)cc1)c1ccccc1F` (stereo not given), the relative growth is 1.09.

Regarding `C/C(=N\C#N)N(C)Cc1ccc(Cl)nc1`, the relative growth was 1.15.

For `COP(N)(=O)SC` (stereo not given), the relative growth was 0.803. For `CC1COC(Cn2cncn2)(c2ccc(Oc3ccc(Cl)cc3)cc2Cl)O1` (stereo not given), the relative growth is 0.896. As to `CCCN(CCC)C(=O)SCc1ccccc1`, the relative growth was 0.888. For the compound `Nc1c([N+](=O)[O-])ccc(Oc2ccccc2)c1Cl`, the relative growth is 0.833. Consider `CC(C)OC(=O)Nc1cccc(Cl)c1`, for which the relative growth was 1.17. With `CCC(CC)Nc1c([N+](=O)[O-])cc(C)c(C)c1[N+](=O)[O-]`, the relative growth was 0.687. Turning to `CCC(C)c1ccccc1OC(=O)NC` (stereo not given), the relative growth was 1.08. Turning to `O=C(O)CNCP(=O)(O)O`, the relative growth is 0.952. `Cc1cc(C(C#N)c2ccc(Cl)cc2)c(Cl)cc1NC(=O)c1cc(I)cc(I)c1O` (stereo not given): the relative growth was 0.677. Under `O=C1C=C(N(Cc2ccc(Cl)nc2)CC(F)F)CO1` stands 0.814; under `COc1ccc(C(=CC(=O)N2CCOCC2)c2ccc(Cl)cc2)cc1OC` (mixture of isomers), 0.919; under `N#Cc1cc(Br)c(O)c(Br)c1`, 0.931. Regarding `CCc1cccc(C)c1N(C(=O)CCl)[C@@H](C)COC`, the relative growth was 0.929. On to `CC(C)(C)[C@@H](O)[C@H](Oc1ccc(Cl)cc1)n1cncn1`, for which the relative growth is 1.07.

Regarding `Clc1ccc(C(c2ccc(Cl)cc2)C(Cl)(Cl)Cl)cc1`, the relative growth was 0.832. Turning to `COC(=O)Nc1nc2ccccc2[nH]1`, the relative growth is 0.869.

In the case of `COP(=S)(OC)Oc1ccc(SC)c(C)c1`, the relative growth was 0.993. Turning to `CC1(C)C(C=C(Cl)Cl)C1C(=O)OC(C#N)c1ccc(F)c(Oc2ccccc2)c1` (stereo not given), the relative growth is 0.911. With `CS(=O)(=O)c1cc(C(F)(F)F)ccc1C(=O)c1cnoc1C1CC1`, the relative growth was 1.13. Regarding `N#C/N=C1\SCCN1Cc1ccc(Cl)nc1`, the relative growth is 1.02. Under `CC[C@H]1CCC[C@H](O[C@H]2CC[C@H](N(C)C)[C@@H](C)O2)[C@@H](C)C(=O)C2=C[C@@H]3[C@@H](C=C(C)[C@@H]4C[C@@H](O[C@@H]5O[C@@H](C)[C@H](OC)[C@@H](OC)[C@H]5OC)C[C@@H]34)[C@@H]2CC(=O)O1.CC[C@H]1CCC[C@H](O[C@H]2CC[C@H](N(C)C)[C@@H](C)O2)[C@@H](C)C(=O)C2=C[C@H]3[C@@H]4C[C@H](O[C@@H]5O[C@@H](C)[C@H](OC)[C@@H](OC)[C@H]5OC)C[C@H]4C=C[C@H]3C2CC(=O)O1` stands 0.772. Consider `ClC1C(Cl)C(Cl)C(Cl)C(Cl)C1Cl` (stereo not given), for which the relative growth is 0.844. Under `CC(C)OC(=O)C(C(=O)OC(C)C)=C1SCCS1` stands 0.804; under `CCCCC(C#N)(Cn1cncn1)c1ccc(Cl)cc1` (stereo not given), 0.956; under `CS(=O)(=O)NC(=O)c1cc(Oc2ccc(C(F)(F)F)cc2Cl)ccc1[N+](=O)[O-]`, 1.09.

With `Fc1ccc(Oc2ccnc3cc(Cl)cc(Cl)c23)cc1`, the relative growth is 0.887. For `Cc1cc(C)c(C2=C(OC(=O)CC(C)(C)C)C3(CCCC3)OC2=O)c(C)c1`, the relative growth was 0.848.
